Results published in PubChem BioAssay AID720536 (National Center for Advancing Translational Sciences (NCATS), 2013).
About 650 (41%) of roughly 1,600 compounds were called active. Roughly 39% stayed inconclusive and do not appear here. So high a share suggests a set chosen from earlier hits. The entries come from a sample that favours actives as a whole. Values without a mark were called inactive. Calls follow the shape of the dose curve; as a rule, active = well fitted inhibition curve with a large enough effect; inconclusive = small, poorly fitted or top-dose-only effect; inactive = no such curve, though single readings can be large or run the other way.

Test: qHTS for Inhibitors of TGF-b: CCL64 Cells Orthogonal Assay for Cherry Picks; also: nearly all actives have a fitted effect of over 65% in size
Conditions: CCL64 CAGA-GFP reporter, TGF-b stimulated, GFP fluorescence, 18 h; series mostly up to 46.1 µM; activity, negative = inhibition: at the top concentration
Source text: TGF-b is a main component in the TGF-b signaling pathway which plays diverse roles in cellular and development pathways. TGF-b is the mediated by the transcription factors Smads. Although the Smad-dependent pathway is the primary canonical TGF-b signaling node, TGF-b1 can also activate alternative signaling pathways, including those involving MAPK (ERK, JNK and p38). This interaction may mediate or enhance Smad-dependent responses, or can exert Smad-independent effects. The complexity of this signaling cascade allows the TGF-b superfamily to perform unique, overlapping or redundant functions. We believe that targeting the TGF-beta pathway at the Smad-transcription factor level may eliminate the consequences of disrupting the entire pathway and offer specificity without affecting other signaling pathways. Smad3 is the primary transducer of TGF-b's signals and Smad3 regulates many functions attributed to TGF-b signaling. We hypothesize that Smad3 inhibitors will selectively eliminate Smad3-specific TGF-beta signals without undesired off-target effects. We aim to identify Smad3-small molecule antagonists using a quantitative high throughput screening (qHTS) approach. A high-throughput assay was developed to screen the NIH Molecular Libraries Small Molecule Repository (MLSMR). This is a cell based assay, where TGF-b is tagged with GFP. This orthogonal assay was run using CCL64 cells (as opposed to HepG2); activity was desired in this assay as this indicated the hits identified from the screen are not a cell-based artifact. MH087449NIH Chemical Genomics Center [NCGC] NIH Molecular Libraries Probe Centers Network [MLPCN] MLPCN Grant: MH087449 Assay Submitter (PI): Sushil Rane, National Institute of Diabetes and Kidney Diseases
Suspensions of trypsinized CCL64 CAGA-GFP cells were dispensed into white, tissue culture-treated, solid 1536-well plates at 5uL/well (1000 cells/well final concentration) in DMEM medium supplemented with 1% FBS. Plates were incubated at 37 degrees C for 2 hours, after which 23 nL of compounds or DMSO were delivered to each well using a pin tool. One uL of recombinant TGF-beta in DMEM (1% FBS) was then dispensed (500 pg/mL final concentration), and plates were incubated at 37 degrees C for 18 hours. The plates were measured on an Acumen eX3 Explorer plate reader for GFP fluorescence (ex488/em500-530). GFP values were calculated by determining the mean GFP fluorescence of individual cells, and compiling these values for each well to determine a total well GFP signal. The %Activity was determined from the corrected fluorescence values. A titration of the known TGF-B inhibitor SB431542 was included to monitor plate performance, while unstimulated […] (-TGF-B) control wells were used to normalize %Activity of identified inhibitors; unstimulated wells corresponded to 100%Activity (full inhibition), while stimulated cell controls (+DMSO) were used to normalize 0%Activity (no inhibition). Concentration-response curves were fitted to the signals arising from the resulting fluorescence. The concentration-effect curves were then classified based on curve quality (r2), response magnitude and degree of measured activity, and compounds were subsequently categorized based on their curve class.
Potency is read from the fitted curve at half-maximal effect.

For `CCC(C)(O)C(=O)OC1C(=O)OC2CC3C(C)=CC(=O)C(O)C3(C)C3C4(O)OCC23C1C(C)C4O` (stereo not given), which Potency is on record?
The Potency was 0.231 µM (active).

With `COC(=O)C1=C(c2cc3ccccc3o2)C[C@@H]2CC[C@H]1N2C(=O)NC1CCCCC1` as the compound, how does the Potency read?
The Potency was 14.6 µM (active).

For `O=c1c2ccccc2nc(/C=C/c2ccc(F)cc2)n1-c1ccccc1O`, which Potency is on record?
Its Potency is 18.4 µM (active).

Which Potency does the source give for `CC[C@H]1CN2CCc3cc(OC)c(OC)cc3[C@@H]2C[C@@H]1C[C@H]1NCCc2cc(OC)c(OC)cc21` here?
The Potency was 0.116 µM (active).

For `O=Cc1cn(Cc2ccc(F)cc2Cl)c2ccccc12`, which “activity, negative = inhibition” value is on record?
The value was 1.08%.
